Results: the supplement of paper PMC11732987, “Enantioselective OTUD7B fragment discovery through chemoproteomics screening and high-throughput optimisation” (Communications Chemistry, 2025)
Values without a mark were called inactive.

Assays:
Experiment in all cases: log2 ratio of Biotin-Ahx-Ub-VS probe labelling (fragment/DMSO); higher = less target engagement (more negative = stronger competition), active = hit call of the paper (q ≤ 0.05, log2 ratio ≤ -1)
Settings in all cases: compound concentration: 200 uM; treatment time: 3 h
[1] = molecular target: T1, OTUD6B (UniProt Q8N6M0)
T1 sequence (whole entry): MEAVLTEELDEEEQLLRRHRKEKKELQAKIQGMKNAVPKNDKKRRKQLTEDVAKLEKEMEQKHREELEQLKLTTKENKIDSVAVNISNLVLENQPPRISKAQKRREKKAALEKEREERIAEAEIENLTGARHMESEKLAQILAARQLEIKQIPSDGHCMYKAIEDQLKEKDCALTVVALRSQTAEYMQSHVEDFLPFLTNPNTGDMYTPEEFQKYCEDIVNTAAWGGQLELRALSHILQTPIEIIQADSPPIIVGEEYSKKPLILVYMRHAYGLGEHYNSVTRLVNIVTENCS
Summary of the method: (§1)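 Lysate from HEK293T cells, 495 µg per sample in Tris/CHAPS/IGEPAL buffer with protease inhibitors, was treated for 3 h in triplicate with fragment at 200 µM or vehicle. Biotin-Ahx-Ub-VS was next added at 0.5 µM final for 1 h. The labelled DUBs were enriched with NeutrAvidin, digested with LysC and trypsin, and run by diaPASEF LC-MS/MS, with values given as average log2 fragment/vehicle ratios by unpaired t-test on global-median-normalised Spectronaut quantities of proteins with ≥2 unique peptides.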

[2] = molecular target: T2, OTUD7B (UniProt Q6GQQ9)
T2 sequence (whole entry): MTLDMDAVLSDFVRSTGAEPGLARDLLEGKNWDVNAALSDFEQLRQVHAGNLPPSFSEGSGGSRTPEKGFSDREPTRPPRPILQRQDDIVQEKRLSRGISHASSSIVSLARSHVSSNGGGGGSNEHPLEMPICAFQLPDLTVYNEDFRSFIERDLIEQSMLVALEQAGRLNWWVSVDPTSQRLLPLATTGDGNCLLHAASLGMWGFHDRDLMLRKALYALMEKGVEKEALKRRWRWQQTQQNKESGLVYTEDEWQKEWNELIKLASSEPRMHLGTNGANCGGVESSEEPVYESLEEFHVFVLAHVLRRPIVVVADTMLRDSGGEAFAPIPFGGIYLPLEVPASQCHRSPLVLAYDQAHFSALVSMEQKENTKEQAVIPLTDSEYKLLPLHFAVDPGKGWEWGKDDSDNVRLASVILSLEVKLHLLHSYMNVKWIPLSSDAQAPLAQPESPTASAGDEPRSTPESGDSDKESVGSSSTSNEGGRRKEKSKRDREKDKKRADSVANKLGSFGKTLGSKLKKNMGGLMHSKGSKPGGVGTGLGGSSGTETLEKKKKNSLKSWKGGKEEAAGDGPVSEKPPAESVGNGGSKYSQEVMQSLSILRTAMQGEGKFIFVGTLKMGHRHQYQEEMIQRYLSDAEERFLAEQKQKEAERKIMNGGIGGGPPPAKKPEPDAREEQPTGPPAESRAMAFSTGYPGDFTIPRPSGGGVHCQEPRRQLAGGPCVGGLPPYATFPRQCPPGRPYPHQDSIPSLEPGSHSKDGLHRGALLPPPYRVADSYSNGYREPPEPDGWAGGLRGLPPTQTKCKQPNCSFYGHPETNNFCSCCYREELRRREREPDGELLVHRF
Summary of the method: as §1

[3] = molecular target: PRPF8 (UniProt Q6P2Q9)
Summary of the method: as §1

[4] = molecular target: T3, PSMD7 (UniProt P51665)
T3 sequence (whole entry): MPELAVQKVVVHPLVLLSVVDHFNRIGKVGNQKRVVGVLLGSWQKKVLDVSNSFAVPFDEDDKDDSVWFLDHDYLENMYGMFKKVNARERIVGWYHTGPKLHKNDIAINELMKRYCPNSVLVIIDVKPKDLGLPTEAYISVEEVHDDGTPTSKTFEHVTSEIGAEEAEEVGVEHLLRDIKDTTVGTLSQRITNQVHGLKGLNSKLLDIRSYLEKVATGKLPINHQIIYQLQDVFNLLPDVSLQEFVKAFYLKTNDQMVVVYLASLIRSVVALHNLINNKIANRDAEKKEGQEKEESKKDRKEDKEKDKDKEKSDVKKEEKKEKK
Summary of the method: as §1

[5] = molecular target: UCHL1 (UniProt P09936)
Chain of UCHL1 (P09936 whole entry, looked up): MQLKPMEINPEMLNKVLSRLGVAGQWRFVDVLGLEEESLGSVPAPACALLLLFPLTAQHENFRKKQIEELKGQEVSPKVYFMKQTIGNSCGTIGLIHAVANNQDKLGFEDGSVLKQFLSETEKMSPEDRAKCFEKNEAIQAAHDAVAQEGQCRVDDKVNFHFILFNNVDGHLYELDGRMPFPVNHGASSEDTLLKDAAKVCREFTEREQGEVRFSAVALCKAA
Summary of the method: as §1

[6] = molecular target: T4, UCHL3 (UniProt P15374)
T4 sequence (whole entry): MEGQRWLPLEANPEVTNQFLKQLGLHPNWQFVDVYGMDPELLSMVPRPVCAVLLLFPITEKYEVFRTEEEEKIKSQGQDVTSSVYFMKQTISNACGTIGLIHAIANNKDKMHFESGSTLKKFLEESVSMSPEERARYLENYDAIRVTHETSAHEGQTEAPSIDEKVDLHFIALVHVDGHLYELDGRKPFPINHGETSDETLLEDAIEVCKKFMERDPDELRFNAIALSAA
Summary of the method: as §1

[7] = molecular target: T5, UCHL5 (UniProt Q9Y5K5)
T5 sequence (whole entry): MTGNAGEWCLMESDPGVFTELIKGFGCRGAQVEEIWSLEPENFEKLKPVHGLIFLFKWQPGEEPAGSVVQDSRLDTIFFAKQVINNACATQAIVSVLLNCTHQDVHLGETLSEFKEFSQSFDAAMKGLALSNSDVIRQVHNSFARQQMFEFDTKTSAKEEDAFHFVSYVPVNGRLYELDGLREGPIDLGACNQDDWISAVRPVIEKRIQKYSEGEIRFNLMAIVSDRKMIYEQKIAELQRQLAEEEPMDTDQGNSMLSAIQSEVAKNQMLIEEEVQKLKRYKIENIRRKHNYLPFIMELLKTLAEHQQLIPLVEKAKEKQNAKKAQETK
Summary of the method: as §1

[8] = molecular target: USP10 (UniProt Q14694)
Chain of USP10 (Q14694 whole entry): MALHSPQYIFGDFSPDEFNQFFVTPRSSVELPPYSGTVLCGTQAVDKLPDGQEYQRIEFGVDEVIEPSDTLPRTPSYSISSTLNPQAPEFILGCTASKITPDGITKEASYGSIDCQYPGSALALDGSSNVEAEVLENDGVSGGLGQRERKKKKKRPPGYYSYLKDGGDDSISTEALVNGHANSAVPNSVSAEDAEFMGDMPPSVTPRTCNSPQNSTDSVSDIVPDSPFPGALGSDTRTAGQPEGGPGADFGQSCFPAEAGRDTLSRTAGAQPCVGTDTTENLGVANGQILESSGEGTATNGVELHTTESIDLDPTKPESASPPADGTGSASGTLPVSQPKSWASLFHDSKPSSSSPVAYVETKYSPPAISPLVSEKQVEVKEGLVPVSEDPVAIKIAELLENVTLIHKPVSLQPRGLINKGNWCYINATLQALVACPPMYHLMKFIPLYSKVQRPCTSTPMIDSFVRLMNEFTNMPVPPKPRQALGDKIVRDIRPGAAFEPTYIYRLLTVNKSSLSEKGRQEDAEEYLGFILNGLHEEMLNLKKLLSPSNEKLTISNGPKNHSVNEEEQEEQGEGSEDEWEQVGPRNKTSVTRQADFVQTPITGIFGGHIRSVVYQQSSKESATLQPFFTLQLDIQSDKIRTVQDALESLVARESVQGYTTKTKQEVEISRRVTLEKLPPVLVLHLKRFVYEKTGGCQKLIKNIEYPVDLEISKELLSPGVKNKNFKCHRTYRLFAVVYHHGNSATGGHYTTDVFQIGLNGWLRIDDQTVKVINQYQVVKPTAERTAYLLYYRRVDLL
Summary of the method: as §1

[9] = molecular target: T6, USP15 (UniProt Q9Y4E8)
T6 sequence (whole entry): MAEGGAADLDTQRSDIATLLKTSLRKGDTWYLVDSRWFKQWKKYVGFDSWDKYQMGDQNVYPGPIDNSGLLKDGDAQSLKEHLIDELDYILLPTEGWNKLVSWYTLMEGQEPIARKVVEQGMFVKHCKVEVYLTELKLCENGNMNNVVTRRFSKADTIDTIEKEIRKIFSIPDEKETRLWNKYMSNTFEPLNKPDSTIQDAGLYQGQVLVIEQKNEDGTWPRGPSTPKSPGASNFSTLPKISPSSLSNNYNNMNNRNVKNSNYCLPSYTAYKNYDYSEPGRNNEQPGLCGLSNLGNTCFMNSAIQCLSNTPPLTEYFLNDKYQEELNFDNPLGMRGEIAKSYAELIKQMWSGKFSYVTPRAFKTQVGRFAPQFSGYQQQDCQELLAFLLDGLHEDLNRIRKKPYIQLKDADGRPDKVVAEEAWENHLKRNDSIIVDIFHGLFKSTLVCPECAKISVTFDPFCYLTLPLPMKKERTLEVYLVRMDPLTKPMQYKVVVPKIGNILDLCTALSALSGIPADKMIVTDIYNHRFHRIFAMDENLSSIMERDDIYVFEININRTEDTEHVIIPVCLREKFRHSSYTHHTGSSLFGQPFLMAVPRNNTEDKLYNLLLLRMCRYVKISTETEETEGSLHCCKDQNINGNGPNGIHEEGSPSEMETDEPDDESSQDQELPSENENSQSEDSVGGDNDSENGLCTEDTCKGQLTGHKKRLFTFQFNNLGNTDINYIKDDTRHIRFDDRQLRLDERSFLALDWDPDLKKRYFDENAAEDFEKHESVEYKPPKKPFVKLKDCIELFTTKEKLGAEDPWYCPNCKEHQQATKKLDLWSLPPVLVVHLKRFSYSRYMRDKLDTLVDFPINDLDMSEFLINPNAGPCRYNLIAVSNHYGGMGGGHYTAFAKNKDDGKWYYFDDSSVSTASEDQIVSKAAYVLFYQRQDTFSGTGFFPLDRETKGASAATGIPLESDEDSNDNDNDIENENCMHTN
Summary of the method: as §1

[10] = molecular target: USP16 (UniProt Q9Y5T5)
Chain of USP16 (Q9Y5T5 whole entry, looked up): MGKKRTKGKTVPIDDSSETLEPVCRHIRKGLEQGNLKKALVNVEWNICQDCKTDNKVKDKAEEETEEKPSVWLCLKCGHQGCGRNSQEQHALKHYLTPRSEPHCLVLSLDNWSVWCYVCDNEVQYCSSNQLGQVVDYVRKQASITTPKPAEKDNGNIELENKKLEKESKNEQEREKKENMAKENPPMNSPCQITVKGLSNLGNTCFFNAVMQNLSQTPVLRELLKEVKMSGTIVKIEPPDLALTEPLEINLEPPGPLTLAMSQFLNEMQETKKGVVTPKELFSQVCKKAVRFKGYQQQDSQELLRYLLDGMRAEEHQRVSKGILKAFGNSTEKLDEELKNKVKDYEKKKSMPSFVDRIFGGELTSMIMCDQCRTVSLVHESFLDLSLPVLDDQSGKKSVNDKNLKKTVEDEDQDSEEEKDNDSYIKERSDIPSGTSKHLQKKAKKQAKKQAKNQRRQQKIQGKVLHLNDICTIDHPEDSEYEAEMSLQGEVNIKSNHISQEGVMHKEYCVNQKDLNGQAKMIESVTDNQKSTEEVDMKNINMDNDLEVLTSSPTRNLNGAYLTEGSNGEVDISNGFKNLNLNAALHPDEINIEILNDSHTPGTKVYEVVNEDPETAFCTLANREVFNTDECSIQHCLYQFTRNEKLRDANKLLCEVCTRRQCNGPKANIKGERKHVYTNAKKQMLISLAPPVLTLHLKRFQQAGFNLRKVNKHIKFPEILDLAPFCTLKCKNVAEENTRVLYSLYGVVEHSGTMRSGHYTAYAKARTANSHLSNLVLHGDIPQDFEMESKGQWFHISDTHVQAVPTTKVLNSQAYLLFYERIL
Summary of the method: as §1

O=C(CCl)N1CCCCC12CCOCC2
log2 ratio of Biotin-Ahx-Ub-VS probe labelling [1]: -0.371
log2 ratio of Biotin-Ahx-Ub-VS probe labelling [2]: -0.652
log2 ratio of Biotin-Ahx-Ub-VS probe labelling [3]: -0.0698
log2 ratio of Biotin-Ahx-Ub-VS probe labelling [4]: -0.183
log2 ratio of Biotin-Ahx-Ub-VS probe labelling [5]: -2.07 (active)
log2 ratio of Biotin-Ahx-Ub-VS probe labelling [6]: -0.176
log2 ratio of Biotin-Ahx-Ub-VS probe labelling [7]: -0.503
log2 ratio of Biotin-Ahx-Ub-VS probe labelling [8]: -0.064
log2 ratio of Biotin-Ahx-Ub-VS probe labelling [9]: -0.474
log2 ratio of Biotin-Ahx-Ub-VS probe labelling [10]: -0.51
